Laboratory results from PubChem BioAssay AID1159580 (chemical genetic matrix, 2015).
The campaign covered roughly 5,500 compounds. About 2,000 (36%) were called active. Roughly 18% stayed inconclusive and do not appear here. This is one part of the list. Values without a mark were called inactive. Cut-off read from the data, not from the text of the source: active = normalized growth mostly below about 0.91 (no sharp cut-off); inconclusive = no clear call, values can overlap the other calls; inactive = mostly above about 0.92.

Test: chemical genetic growth profiling, strain panel (AID 1159580);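 note: tested at 20 µM; growth read once vehicle control cultures reached saturation at 30 °C; 1 = growth at the plate median or of vehicle wells; lower values mean less growth of the strain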
Details: S. cerevisiae deletion strains, growth OD
[1] = locus YAR019C, strain CDC15, hits give low values
[2] = locus YBL105C, strain PKC1, hits give low values
[3] = locus YBR135W, strain CKS1, hits give low values
[4] = locus YBR136W, strain MEC1, hits give low values
[5] = locus YBR160W, strain CDC28, hits give low values
[6] = locus YDL017W, strain CDC7, hits give low values
[7] = locus YDL028C, strain MPS1, hits give low values
[8] = locus YDL101C, strain DUN1, hits give low values
[9] = locus YDL108W, strain KIN28, hits give low values
[10] = locus YDL132W, strain cdc53, hits give low values
[11] = locus YDL214C, strain PRR2, hits give low values
[12] = locus YDR052C, strain DBF4, hits give low values
[13] = locus YDR054C, strain cdc34, hits give low values
[14] = locus YDR226W, strain ADK1, hits give low values
[15] = locus YDR477W, strain SNF1, hits give low values
[16] = locus YER123W, strain YCK3, hits give low values
[17] = locus YER133W, strain GLC7, hits give low values
[18] = locus YFL009W, strain cdc4, hits give low values
[19] = locus YFL029C, strain CAK1, hits give low values
[20] = locus YFR003C, strain YPI1, hits give low values
[21] = locus YFR019W, strain FAB1, hits give low values
[22] = locus YFR028C, strain CDC14, hits give low values
[23] = locus YGR040W, strain KSS1, hits give low values
[24] = locus YGR052W, strain FMP48, hits give low values
[25] = locus YGR092W, strain DBF2, hits give low values
[26] = locus YHR030C, strain SLT2, hits give low values
[27] = locus YHR079C, strain IRE1, hits give low values
[28] = locus YHR082C, strain KSP1, hits give low values
[29] = locus YHR205W, strain SCH9, hits give low values
[30] = locus YIL147C, strain SLN1, hits give low values
[31] = locus YJL095W, strain BCK1, hits give low values
[32] = locus YJL157C, strain FAR1, hits give low values
[33] = locus YJR016C, strain ILV3, hits give low values
[34] = locus YJR066W, strain TOR1 (second series), hits give low values
[35] = locus YJR066W, strain TOR1, hits give low values
[36] = locus YKL048C, strain ELM1, hits give low values
[37] = locus YKL067W, strain YNK1, hits give low values
[38] = locus YKL101W, strain HSL1, hits give low values
[39] = locus YKL193C, strain SDS22, hits give low values
[40] = locus YKL203C, strain TOR2, hits give low values
[41] = locus YLR113W, strain HOG1, hits give low values
[42] = locus YLR403W, strain SFP1, hits give low values
[43] = locus YML070W, strain DAK1, hits give low values
[44] = locus YMR001C, strain CDC5, hits give low values
[45] = locus YMR205C, strain PFK2 (second series), hits give low values
[46] = locus YMR277W, strain FCP1, hits give low values
[47] = locus YNL006W, strain LST8, hits give low values
[48] = locus YNL020C, strain ARK1, hits give low values
[49] = locus YNL161W, strain CBK1, hits give low values
[50] = locus YNL183C, strain NPR1, hits give low values
[51] = locus YNL207W, strain RIO2, hits give low values
[52] = locus YNL222W, strain SSU72, hits give low values
[53] = locus YOL078W, strain AVO1, hits give low values
[54] = locus YOL136C, strain PFK27, hits give low values
[55] = locus YOR061W, strain CKA2, hits give low values
[56] = locus YOR119C, strain RIO1, hits give low values
[57] = locus YOR231W, strain MKK1, hits give low values
[58] = locus YOR329C, strain SCD5, hits give low values
[59] = locus YPL031C, strain PHO85, hits give low values
[60] = locus YPL153C, strain RAD53, hits give low values
[61] = locus YPL204W, strain HRR25, hits give low values
[62] = locus YPL209C, strain IPL1, hits give low values
[63] = locus YPL256C, strain CLN2, hits give low values
[64] = locus YPR025C, strain CCL1, hits give low values
[65] = locus YPR106W, strain ISR1, hits give low values
[66] = locus YPR111W, strain DBF20, hits give low values
[67] = strain NNK1, hits give low values
[68] = strain TSCII, hits give low values

Work on `O=[N+]([O-])c1ccc(Sc2ssc(=S)c2-c2ccccc2)nc1` yielded a normalized growth [1] of 0.922, a normalized growth [2] of 0.946 and a normalized growth [3] of 0.943. For the same compound, the normalized growth [4] was 0.952, the normalized growth [5] was 0.947 and the normalized growth [6] was 0.954. For the same compound, the normalized growth [7] was 0.953, the normalized growth [8] was 0.961 and the normalized growth [9] was 0.953. For the same compound, the normalized growth [10] was 0.956, the normalized growth [11] was 0.521 (active) and the normalized growth [12] was 0.968. For the same compound, the normalized growth [13] was 0.918, the normalized growth [14] was 1.01 and the normalized growth [15] was 0.651 (active). The normalized growth [16] was 0.338 (active), the normalized growth [17] was 0.512 (active) and the normalized growth [18] was 0.948. The normalized growth [19] was 0.922, the normalized growth [20] was 0.958 and the normalized growth [21] was 0.546 (active). The normalized growth [22] was 0.97, the normalized growth [23] was 0.673 (active) and the normalized growth [24] was 0.449 (active). The normalized growth [25] was 0.617, the normalized growth [26] was 0.159 (active) and the normalized growth [27] was 0.247 (active). The normalized growth [28] was 0.471 (active), the normalized growth [29] was 0.782 and the normalized growth [30] was 0.956. The normalized growth [31] was 0.175 (active), the normalized growth (locus YJL128C, strain PBS2, hits give low values) was 1.05 and the normalized growth [32] was 0.485 (active). For the same compound, the normalized growth [33] was 0.951, the normalized growth [34] was 0.312 (active) and the normalized growth [35] was 0.327 (active). For the same compound, the normalized growth [36] was 0.843, the normalized growth [37] was 0.61 (active) and the normalized growth [38] was 0.791. The normalized growth [39] was 0.933, the normalized growth [40] was 0.674 (active) and the normalized growth [41] was 0.362 (active). The normalized growth (locus YLR133W, strain CKI1, hits give low values) was 0.626 (active), the normalized growth [42] was 0.703 and the normalized growth [43] was 0.371 (active). For the same compound, the normalized growth [44] was 0.932, the normalized growth [45] was 0.722 (active) and the normalized growth [46] was 0.961. For the same compound, the normalized growth [47] was 0.942, the normalized growth [48] was 0.624 (active) and the normalized growth [49] was 0.929. For the same compound, the normalized growth [50] was 0.256 (active), the normalized growth [51] was 0.944 and the normalized growth [52] was 0.934. The normalized growth (locus YNL307C, strain MCK1 (second series), hits give low values) was 0.633 (active), the normalized growth [53] was 0.928 and the normalized growth [54] was 0.376 (active). The normalized growth [55] was 0.664 (active), the normalized growth [56] was 0.728 and the normalized growth [57] was 0.229 (active). The normalized growth [58] was 0.945, the normalized growth [59] was 0.57 (active) and the normalized growth [60] was 0.537 (active). For the same compound, the normalized growth [61] was 0.422 (active), the normalized growth [62] was 0.945 and the normalized growth [63] was 0.3 (active). For the same compound, the normalized growth [64] was 0.944, the normalized growth [65] was 0.999 and the normalized growth [66] was 0.994. It also gave a normalized growth [67] of 0.956 and a normalized growth [68] of 0.917.
Compound `O=C(NNc1ccc(I)cc1)c1cc(Cl)cc(Cl)c1` has a normalized growth [1] of 0.949, a normalized growth [2] of 0.965 and a normalized growth [3] of 0.953. The normalized growth [4] was 0.953, the normalized growth [5] was 0.948 and the normalized growth [6] was 0.961. The normalized growth [7] was 0.94, the normalized growth [8] was 0.987 and the normalized growth [9] was 0.943. It also gave a normalized growth [10] of 0.95, a normalized growth [11] of 0.88 and a normalized growth [12] of 0.952. For the same compound, the normalized growth [13] was 0.955, the normalized growth [14] was 0.929 and the normalized growth [15] was 0.731. It also gave a normalized growth [16] of 0.651, a normalized growth [17] of 0.909 and a normalized growth [18] of 0.938. For the same compound, the normalized growth [19] was 0.956, the normalized growth [20] was 0.967 and the normalized growth [21] was 0.767 (active). It also gave a normalized growth [22] of 0.931, a normalized growth [23] of 0.809 and a normalized growth [24] of 0.832. For the same compound, the normalized growth [25] was 0.78, the normalized growth [26] was 0.536 (active) and the normalized growth [27] was 0.918. For the same compound, the normalized growth [28] was 0.848, the normalized growth [29] was 0.746 and the normalized growth [30] was 0.955. The normalized growth [31] was 0.695, the normalized growth [32] was 0.94 and the normalized growth [33] was 0.971. For the same compound, the normalized growth [34] was 0.865, the normalized growth [35] was 0.771 and the normalized growth [36] was 0.889. It also gave a normalized growth [37] of 0.906, a normalized growth [38] of 0.842 and a normalized growth [39] of 0.96. The normalized growth [40] was 0.926, the normalized growth [41] was 0.498 (active) and the normalized growth [42] was 0.842. For the same compound, the normalized growth [43] was 0.849, the normalized growth [44] was 0.953 and the normalized growth [45] was 0.904. It also gave a normalized growth [46] of 0.931, a normalized growth [47] of 0.972 and a normalized growth [48] of 0.901. For the same compound, the normalized growth [49] was 0.97, the normalized growth [50] was 0.889 and the normalized growth [51] was 0.963. For the same compound, the normalized growth [52] was 0.946, the normalized growth [53] was 0.955 and the normalized growth [54] was 0.864. For the same compound, the normalized growth [55] was 0.715, the normalized growth [56] was 0.79 and the normalized growth [57] was 0.884. The normalized growth [58] was 0.976, the normalized growth [59] was 0.81 and the normalized growth [60] was 0.84. The normalized growth [61] was 0.832, the normalized growth [62] was 0.956 and the normalized growth [63] was 0.749 (active). For the same compound, the normalized growth [64] was 0.959, the normalized growth [65] was 0.957 and the normalized growth [66] was 0.929. It also gave a normalized growth [67] of 0.97 and a normalized growth [68] of 0.946.
